Screens: PubChem, University of Kansas High Throughput Screening Laboratory
The entries come from a sample that favours hits as a whole.
mHTT CaM bind = mHTT-calmodulin interaction abrogation; AlphaScreen His-mHTT/GST-CaM binding, luminescence; P42858; 190,000 tested, 3.6% active; inhibition, % at 15 µM; AID 1671202;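 further: 0% = both proteins with DMSO and 100% = one protein alone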
Target sequence (P42858 whole entry, looked up, stated change not applied): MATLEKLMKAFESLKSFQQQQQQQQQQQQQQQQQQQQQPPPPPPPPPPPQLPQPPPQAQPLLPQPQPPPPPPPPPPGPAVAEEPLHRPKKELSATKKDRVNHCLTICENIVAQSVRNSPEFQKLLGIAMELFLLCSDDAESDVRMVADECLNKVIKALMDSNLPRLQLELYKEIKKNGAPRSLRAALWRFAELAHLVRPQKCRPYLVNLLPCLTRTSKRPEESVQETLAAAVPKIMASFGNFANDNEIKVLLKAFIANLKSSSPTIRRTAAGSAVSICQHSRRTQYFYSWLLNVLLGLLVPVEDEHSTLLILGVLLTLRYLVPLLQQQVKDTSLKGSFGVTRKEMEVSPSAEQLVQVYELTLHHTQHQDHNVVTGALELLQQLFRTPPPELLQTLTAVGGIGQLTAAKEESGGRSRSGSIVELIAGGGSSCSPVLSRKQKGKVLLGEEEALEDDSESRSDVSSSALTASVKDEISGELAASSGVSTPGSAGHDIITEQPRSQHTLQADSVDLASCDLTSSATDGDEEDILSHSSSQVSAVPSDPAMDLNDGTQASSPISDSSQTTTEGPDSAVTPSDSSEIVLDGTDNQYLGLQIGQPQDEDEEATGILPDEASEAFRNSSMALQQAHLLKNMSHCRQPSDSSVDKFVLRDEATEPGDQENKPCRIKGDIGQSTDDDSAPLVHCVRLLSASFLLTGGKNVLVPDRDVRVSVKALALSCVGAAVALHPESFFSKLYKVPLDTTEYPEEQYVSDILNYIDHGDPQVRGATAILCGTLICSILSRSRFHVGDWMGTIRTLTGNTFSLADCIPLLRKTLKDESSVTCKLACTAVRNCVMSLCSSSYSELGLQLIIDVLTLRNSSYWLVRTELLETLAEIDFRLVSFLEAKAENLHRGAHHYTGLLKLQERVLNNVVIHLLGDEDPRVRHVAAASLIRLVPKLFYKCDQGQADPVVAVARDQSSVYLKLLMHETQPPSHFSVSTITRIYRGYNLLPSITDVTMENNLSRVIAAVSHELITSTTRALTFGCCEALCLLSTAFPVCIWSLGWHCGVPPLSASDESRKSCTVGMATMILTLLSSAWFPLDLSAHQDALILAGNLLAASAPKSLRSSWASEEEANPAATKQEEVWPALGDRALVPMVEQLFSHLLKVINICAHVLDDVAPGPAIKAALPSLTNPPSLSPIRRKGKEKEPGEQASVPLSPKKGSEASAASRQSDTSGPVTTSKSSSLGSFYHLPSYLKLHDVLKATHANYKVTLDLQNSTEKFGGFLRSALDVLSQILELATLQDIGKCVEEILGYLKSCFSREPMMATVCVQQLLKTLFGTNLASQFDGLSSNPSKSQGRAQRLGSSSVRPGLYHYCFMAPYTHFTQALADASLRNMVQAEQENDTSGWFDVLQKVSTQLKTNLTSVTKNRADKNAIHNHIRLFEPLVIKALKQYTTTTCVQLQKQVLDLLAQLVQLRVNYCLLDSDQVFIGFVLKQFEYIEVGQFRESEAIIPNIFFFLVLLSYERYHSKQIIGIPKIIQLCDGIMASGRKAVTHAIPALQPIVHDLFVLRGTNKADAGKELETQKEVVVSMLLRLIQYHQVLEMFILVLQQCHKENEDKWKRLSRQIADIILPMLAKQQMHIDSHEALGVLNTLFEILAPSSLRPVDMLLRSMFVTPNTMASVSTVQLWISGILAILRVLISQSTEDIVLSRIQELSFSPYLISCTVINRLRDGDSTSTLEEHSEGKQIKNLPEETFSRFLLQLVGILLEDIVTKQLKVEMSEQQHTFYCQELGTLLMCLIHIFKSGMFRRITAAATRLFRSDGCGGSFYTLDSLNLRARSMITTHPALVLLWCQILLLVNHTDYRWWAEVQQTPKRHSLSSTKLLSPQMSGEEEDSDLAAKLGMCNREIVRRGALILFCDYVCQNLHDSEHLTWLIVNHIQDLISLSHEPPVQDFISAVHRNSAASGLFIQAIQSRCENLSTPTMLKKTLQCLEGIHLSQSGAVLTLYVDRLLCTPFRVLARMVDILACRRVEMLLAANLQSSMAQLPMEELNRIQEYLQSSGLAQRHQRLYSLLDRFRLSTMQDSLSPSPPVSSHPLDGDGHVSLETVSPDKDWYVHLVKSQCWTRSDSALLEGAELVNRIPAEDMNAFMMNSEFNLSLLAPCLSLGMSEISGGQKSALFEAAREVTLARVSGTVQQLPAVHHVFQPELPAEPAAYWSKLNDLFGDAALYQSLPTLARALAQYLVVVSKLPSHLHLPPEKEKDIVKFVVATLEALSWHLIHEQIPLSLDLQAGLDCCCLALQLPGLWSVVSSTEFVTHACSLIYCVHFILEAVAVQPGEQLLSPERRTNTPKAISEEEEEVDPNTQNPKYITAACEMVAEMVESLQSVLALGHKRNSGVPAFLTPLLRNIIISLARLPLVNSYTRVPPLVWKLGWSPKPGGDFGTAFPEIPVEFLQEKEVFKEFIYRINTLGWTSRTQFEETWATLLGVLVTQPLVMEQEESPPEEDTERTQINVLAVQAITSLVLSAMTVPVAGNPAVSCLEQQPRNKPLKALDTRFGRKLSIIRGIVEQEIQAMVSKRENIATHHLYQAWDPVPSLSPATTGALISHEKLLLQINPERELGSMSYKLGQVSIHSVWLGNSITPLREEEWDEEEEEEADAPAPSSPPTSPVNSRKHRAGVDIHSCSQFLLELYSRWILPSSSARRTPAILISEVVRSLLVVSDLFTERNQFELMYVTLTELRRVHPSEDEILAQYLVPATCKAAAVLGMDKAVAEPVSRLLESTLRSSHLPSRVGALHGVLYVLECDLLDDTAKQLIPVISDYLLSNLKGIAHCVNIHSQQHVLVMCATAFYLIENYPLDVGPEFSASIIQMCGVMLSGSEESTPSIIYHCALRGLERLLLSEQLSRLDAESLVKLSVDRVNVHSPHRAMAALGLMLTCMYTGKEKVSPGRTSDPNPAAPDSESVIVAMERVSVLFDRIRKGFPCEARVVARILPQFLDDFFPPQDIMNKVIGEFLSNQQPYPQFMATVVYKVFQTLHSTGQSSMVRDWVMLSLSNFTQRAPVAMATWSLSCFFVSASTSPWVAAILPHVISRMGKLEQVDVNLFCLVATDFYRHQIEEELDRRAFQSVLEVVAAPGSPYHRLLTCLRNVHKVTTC
Pf apPOL block = Pf-apPOL DNA polymerase inhibition | AID 1794808 | inhibition, % at 10 µM | 210,000 tested, 0.25% active | Recombinant Pf-apPOL, molecular beacon fluorescence, 1.5 h
The depositor's hits bear a star; x = no result given; ! = not confirmed by another sample. No stated cut-off is given here; in the data, active means inhibition above about 50%; inactive means the rest.

SMILES	mHTT CaM bind	Pf apPOL block
O=C(CN1CCN(c2ccccn2)CC1)Nc1ccc(Cl)c(C(F)(F)F)c1	31	-3
CC(=O)NC(c1ccc2c(c1)OCO2)c1cc(Cl)c2cccnc2c1O (stereo unspecified)	100*	-6
O=S(=O)(NCc1ccccc1)c1ccc2nc(-c3ccccc3)[nH]c2c1	11	-11
CC1=C(C(=O)Nc2ccc(Br)c(C)c2)C2(CCC(C)CC2)OC1=O (stereo unspecified)	99*	5
CCOC1=CC(=Cc2c(N)n3nc(COc4ccccc4)sc3nc2=O)C=CC1=O	31	0
CC(C)CC(=O)NC(c1cccs1)c1ccc2cccnc2c1O (stereo unspecified)	100*	-1
COc1ccc2c(=O)c(Oc3ccccc3Br)c(C(F)(F)F)oc2c1	4	9
CCOc1cccc(C2Oc3ccccc3C3CC(c4cccs4)=NN32)c1O (stereo unspecified)	50*	-4
Cc1ccc(Cl)cc1N1CCN(C(=O)C2(S(=O)(=O)c3ccc(Cl)cc3)CC2)CC1	92*	1
COc1ccc(CCN2CC(C(=O)N3CCN(CC(C)C)CC3)CC2=O)cc1OC (stereo unspecified)	-2	2
COc1cc(/C=C2\C(=O)NN(c3ccccc3)C2=O)cc(Cl)c1OC	28	-1
CC(=O)c1ccc(NC(=O)c2ccc(C(C)C)cc2)cc1	-2	17
O=C(O)c1cc(-c2ccccc2)nc2ccccc12	-2	-1
CCOCCCNC(=O)CCc1cn(Cc2ccccc2)c2ccccc12	20	-17
Cn1c(N2CCCC(C(=O)NCCC3=CCCCC3)C2)cc(=O)n(C)c1=O (stereo unspecified)	11	0
O=C1/C(=C/c2ccc([N+](=O)[O-])cc2)C=C(c2ccccc2)N1c1ccc(O)cc1	59*	2
Cc1cc(C(N)=O)c2cc(C(C)C)ccc2n1	1	-1
CCc1ccccc1NC(=O)N1CCc2nc[nH]c2C1	3	-3
O=C(Nc1ccc2c(c1)OCCO2)C1CC(=O)N(CCc2c[nH]c3ccc(Cl)cc23)C1 (stereo unspecified)	76*	2
Cc1ccc(-c2coc(-c3ccc(N)cc3)n2)c(C)c1	59*	0
COc1ccc(C(=O)C(C#N)=CNC2CCN(Cc3ccccc3)CC2)cc1	x	2
O=C1NN(c2ccc(Cl)c(Cl)c2)C(=O)/C1=C/c1cc2c(cc1[N+](=O)[O-])OCO2	75*	-3
COc1ccc(C(=O)c2ccc(N3CCN(C)CC3)c([N+](=O)[O-])c2)cc1	17	-10
OCc1nc2ccccc2n1Cc1ccc(Cl)c(Cl)c1	73*	1
O=C1N=C(N2CCCC2)S/C1=C/c1ccccc1O	-1	0
SMILES	mHTT CaM bind	Pf apPOL block
COc1nn(C)cc1C(=O)Nc1nnc(COc2ccccc2)o1	66*	-7
CCOc1ccc(C(=O)N2CCCCC2CCN2CCCCC2)cc1 (stereo unspecified)	-1	-7
CC(C)c1ccc(C2SCC(=O)N2c2ccc(O)cc2)cc1 (stereo unspecified)	4	4
COc1ccc(CN2CC(C(=O)N3CCC4(CC3)OCCO4)CC2=O)cc1 (stereo unspecified)	5	-19
Cc1c(C(=O)NCCc2ccccc2)oc2ccc(S(=O)(=O)N3CC(C)CC(C)C3)cc12 (stereo unspecified)	-3	0
COc1cccc(C(=O)N2CCCN(c3ncccc3-c3nc(C(C)C)no3)CC2)c1	-2	-8
Clc1cccc(-c2cc3ccccn3c2)c1	63*	5
CN(C)c1ccc(N2CC(=O)SC2=NC#N)cc1	55*	x
O=C(NCc1ccc2c(c1)OCO2)c1ccc2c(c1)NC(=O)C1CCCCN21 (stereo unspecified)	-1	1
N#C/C(=C\c1cc2c(cc1Br)OCO2)c1nc2ccccc2[nH]1	8	-1
Cn1ccc2c(N3CCOCC3)cc3c(c21)C1CCC3C1 (stereo unspecified)	22	2
O=C(Nc1ccc2nc(-c3ccco3)c(-c3ccco3)nc2c1)NC1CC1	99*	-2
COc1ccc(OC)c(CNC(=O)C2c3ccccc3CC(=O)N2C)c1 (stereo unspecified)	4	0
CCCN1CCN(c2ncc3c(n2)CCN(Cc2ccc(Br)cc2)C3)CC1	32	-4
CC(=O)NC(c1cccs1)c1ccc2cccnc2c1O (stereo unspecified)	100*	2
O=C(NC(Nc1cccc([N+](=O)[O-])c1)C(Cl)(Cl)Cl)c1cccc(Cl)c1 (stereo unspecified)	86*	-1
CCNc1cc(N2CCCC(CCC(=O)Nc3ccc4c(c3)OCCO4)C2)ncn1 (stereo unspecified)	19	-5
c1ccc(-n2ncc3c(NCc4ccccn4)nnnc32)cc1	-3	8
CCOC(=O)c1ccc(NC(=O)C2CCN(c3nccc4sc(C)cc34)CC2)cc1	6	-6
O=C(CN1C(=O)C(c2ccc(F)cc2)=NC12CCCC2)Nc1ccc(F)c(Cl)c1	100*	-5
Cc1cccc2c(=O)n(C3CCN(C(=O)Nc4ccc(F)cc4)CC3)cnc12	0	-2
CC1CCN(S(=O)(=O)c2ccc3[nH]c(=O)cc(C(=O)NCc4ccccn4)c3c2)CC1	-12	-6
CC(C)(C)c1cc(C(c2ccccc2O)N2CCOCC2)cc(C(C)(C)C)c1O (stereo unspecified)	52*	12
CCN(CC)c1ccc(C2N(C(=O)c3ccccc3)CCN2S(=O)(=O)c2ccccc2)cc1 (stereo unspecified)	37	2
NS(=O)(=O)c1ccc(CCNC(=O)c2cc(=O)c(OCc3ccccc3)co2)cc1	2	-5
SMILES	mHTT CaM bind	Pf apPOL block
CCC(=O)N1CCc2cc(N3CC(C(=O)Nc4ccc(F)cc4F)CC3=O)ccc21 (stereo unspecified)	7	1
O=C(CCCOc1ccc(Cl)cc1Cl)N1CCN(c2ccc(F)cc2)CC1	76*	9
COCC(=O)N1CCc2cn(CC(C)C)c3cccc(c23)C1	76*	-7
COCCC(=O)N1CCC2(C1)NCc1ccccc1NC2=NC(C)(C)C (stereo unspecified)	3	-1
Cc1cc(C)cc(-n2cc3c(c2-c2ccccc2)c(=O)n(C)c(=O)n3C)c1	36	83*
CC1CCN(C(=O)CSc2cn(Cc3ccccc3Cl)c3ccccc23)CC1	58*	-5
Cn1cc(C(c2ccco2)c2cn(C)c3ccccc23)c2ccccc21	58*	5
Cc1cc(C)c2nc(C)cc(NC(=O)c3ccccn3)c2c1	-11	-1
CCOc1ccc(NC(=O)c2cnccn2)cc1	0	-2
COc1ccc(CNc2ccccc2F)cc1OCc1ccccc1	-46	3
COc1cc(/C=C2\C(=O)Nc3ccc(Br)cc32)cc(OC)c1O	100*	-89
O=C(CN1CCOCC1)Nc1nccs1	-3	-2
O=C(NC1CCCc2ccccc21)C1CCN(S(=O)(=O)N2CCCCCC2)CC1 (stereo unspecified)	-3	-6
CC(=O)Nc1ccc(/C=C2\OC(=O)c3c2cc(C)[nH]c3=O)cc1	2	-4
O=C(NCCOc1ccc(F)cc1)c1cc(C2CC2)on1	-24	-37
COc1ccc(Cl)cc1-c1nc(C=Nc2ccccc2Cl)c(O)o1	5	0
COc1ccc(OC)c(/C=c2\sc3nc(-c4ccc(Br)cc4)nn3c2=O)c1	-2	7
